Experimental data reported in the supplement of paper PMC13380429.
A number with no mark means an inactive call.

Each compound was assayed on Vero E6 infected with SARS-CoV-2 (assay: inhibition of SARS-CoV-2 cytopathic effect; higher = more antiviral protection, active = above 15). Conditions: 10000 nM; 48 h.

SMILES | inhibition of SARS-CoV-2 cytopathic effect [%]
Cc1cc(I)ccc1Nc1c(C(=O)NOCC2CC2)cc(F)c(F)c1F | -4.88
CO[C@H]1C[C@H](O[C@H]2[C@H](C)O[C@@H](O[C@@H]3/C(C)=C/C[C@@H]4C[C@@H](C[C@]5(C=C[C@H](C)[C@@H](C6CCCCC6)O5)O4)OC(=O)[C@@H]4C=C(C)[C@@H](O)[C@H]5OC/C(=C\C=C\[C@@H]3C)[C@]54O)C[C@@H]2OC)O[C@@H](C)[C@@H]1O [doramectin] | 2.69
Cc1c(N)nc([C@H](CC(N)=O)NC[C@H](N)C(N)=O)nc1C(=O)N[C@H](C(=O)N[C@H](C)[C@@H](O)[C@H](C)C(=O)N[C@H](C(=O)NCCc1nc(-c2nc(C(=O)NCCC[S+](C)C)cs2)cs1)[C@@H](C)O)[C@@H](OC1OC(CO)C(O)C(O)C1OC1OC(CO)C(O)C(OC(N)=O)C1O)c1cnc[nH]1 (stereo partly drawn) [bleomycin] | -21.5
c1ccc2c(CC3=NCCN3)cccc2c1 [naphazoline] | 0.73
CC(C)(N)Cc1ccccc1 [phentermine] | 1.23
FC(F)(F)c1ccc(CNc2ccc(Cc3c[nH]c4ncc(Cl)cc34)cn2)cn1 [pexidartinib] | 11.6
COc1ccc(-c2oc3c(CC=C(C)C)c(O[C@@H]4O[C@H](CO)[C@@H](O)[C@H](O)[C@H]4O)cc(O)c3c(=O)c2O[C@@H]2O[C@@H](C)[C@H](O)[C@@H](O)[C@H]2O)cc1 [icariin] | -4.04
O=C(COc1ccc(Cl)cc1)N1CCN(Cc2ccc3c(c2)OCO3)CC1 [fipexide] | 0.49
